Results as given in PubChem BioAssay (Tox21).
“And” between values parts separate entries of the source, which are not always exact repeats. Identical values can stand only once. Results filed as inconclusive are left out. Where a call stands in place of a potency, no number is given. The source made the active and inactive calls. The call rests on the fitted dose curve; in most records, active means well fitted cell-killing curve with a large enough effect in the repeat runs; inconclusive means weak or mixed curves, or effect the other way; inactive means flat fitted curve, though single readings scatter.

Test: Caspase-3/7 induction in HepG2 cells by small molecules, qHTS cell viability counter screen (AID 1346981); further: nearly all actives have a fitted effect of over 30% in size
Conditions: CellTiter-Fluor fluorescence, 17 h; series mostly up to 92.4 µM
Excerpt: U.S. Tox21 Program National Center for Advancing Translational Sciences [NCATS] NIH Chemical Genomics Center [NCGC] U.S. Environmental Protection Agency [EPA] National Institutes of Environmental Health Sciences [NIEHS] National Toxicology Program [NTP] U.S. Food and Drug Administration [FDA] Tox21 Assay Overview: Apoptosis is a process of programmed cell death and plays a central role in the development of multicellular organisms. It is a highly regulated process and induces cell death by activating caspases, which are the members of cysteine aspartic acid-specific protease (caspase) family. Caspases involved in apoptosis are classified by their mechanism of action as initiator caspases (caspase-2, -8, -9 and -10) and executioner caspases (caspase-3, -6, and -7). Inhibition of apoptosis results in number of cancers, autoimmune diseases, inflammatory diseases and viral infection. To identify small molecule compounds that induce apoptosis, a homogeneous, luminescent Caspase-Glo 3/7 assay was used. Wild type HepG2 cells were used to screen Tox21 libraries for identifying caspase-3/7 activity inducers. Also cytotoxicity of the compounds was tested in parallel by measuring the cell viability using CellTiter-Fluor assay system in the same wells.
Tox21 Assay Protocol Summary: HepG2 cells were dispensed at 2,000 per well in 5uL of culture medium into white solid bottom 1536-well plates (Corning Life Sciences, Corning, NY) using a Multidrop Combi (Thermo Scientific, Waltham, MA) dispenser. The assay plates were incubated at 37 C and 5% CO2 for 5hr, and then 23nL of compounds dissolved in DMSO and positive control were transferred using a Pintool station ([…], San Diego, CA). The assay plates were incubated at 37C and 5% CO2 for 17hr. For cytotoxicity read, after 16hr incubation at 37C, 1uL CellTiter-Fluor reagent (Promega Corporation, Madison, WI) was added to each well of the assay plates using Flying Reagent Dispenser (FRD, Aurora Discovery, San Diego, CA). After 1hr incubation at 37C and 5% CO2, the fluorescence signal was quantified using a ViewLux plate reader (PerkinElmer, Shelton, CT).
Potency means the concentration at half of the fitted maximal effect.

SMILES | Potency
C[N+]1(CCF)[C@@H]2CC[C@H]1CC(OC(=O)C(O)(c1ccccc1)c1ccccc1)C2 (stereo not given in full) | inactive
Nc1cc(Cl)cc(C(=O)O)c1Cl | inactive
C[C@@H]1C[C@@H]([C@H](O)CC2CC(=O)NC(=O)C2)C(=O)[C@@H](C)C1 | 121 nM (active) and 1.72 µM (active) and 750 nM (active)
CCC1CCC(=O)O1 (stereo not given) | inactive
O=C([O-])c1ccccn1.O=C([O-])c1ccccn1.O=C([O-])c1ccccn1.[Cr+3] | inactive
CCCSP(=S)(OCC)Oc1ccc(SC)cc1 (stereo not given) | inactive
Clc1ccc(Cl)c(Cl)c1 | inactive
CC(Cl)C(=O)O (stereo not given) | inactive
CC(C)(C)c1ccc(CCOc2ncnc3ccccc23)cc1 | inactive
Clc1ccc2ccccc2c1 | inactive
Cc1nc(N(C)C)nc(OC(=O)N(C)C)c1C | inactive
O=[N+]([O-])c1cc(Cl)c(Cl)cc1Cl | inactive
CC[N+]1(C)CCCC(OC(=O)C(O)(c2ccccc2)c2ccccc2)C1 (stereo not given) | inactive
OCCCl | inactive
CC(C)CCON=O | inactive
Cc1ncc(C[n+]2csc(CCO)c2C)c(N)n1 | inactive
O=C(Cl)OCCOCCOC(=O)Cl | inactive
C#C[C@]1(O)CC[C@H]2[C@@H]3CCC4=CC(=O)CCC4=C3C=C[C@@]21CC | inactive
CCCCCCCCn1sccc1=O | 68.7 µM (active) and 50.9 µM (active)
O=[N+]([O-])/C=C/c1ccccc1 | 31.1 µM (active) and 61.1 µM (active)

SMILES | Potency
C[CH2][Hg][S]c1ccccc1C(=O)O | 12.2 µM (active) and 13.3 µM (active)
COCc1cnc(C2=NC(C)(C(C)C)C(=O)N2)c(C(=O)O)c1 (stereo not given) | inactive
CC(=O)OC(c1ccccc1)C(Cl)(Cl)Cl (stereo not given) | inactive
CCNC(=O)NC(=O)/C(C#N)=N/OC | inactive
NP(N)(=O)NC(=O)c1ccc(F)cc1 | inactive
CON(C)C(=O)Nc1ccc(Cl)cc1 | inactive
CCCCC#N | inactive
CCc1ccccc1N | inactive
CCCCCBr | inactive
O=C(O)c1ccc(=O)[nH]c1 | inactive
N#CC(C#N)=Cc1ccc(O)c(O)c1 | inactive
CCCCC(CC)COC(=O)c1c(Br)c(Br)c(Br)c(Br)c1C(=O)OCC(CC)CCCC (stereo not given) | inactive
CCCC[N+]1(C)[C@@H]2CC(OC(=O)[C@H](CO)c3ccccc3)C[C@H]1[C@@H]1O[C@@H]12 (stereo not given in full) | inactive
O=C(N[C@H]1CN2CCC1CC2)c1ccc2c(c1)OCCO2 | inactive
C[C@H]1[C@@H]2Cc3ccc(O)cc3[C@@]1(C)CCN2C | inactive
CC(Cc1ccccc1)NCc1ccccc1Cl (stereo not given) | inactive
O=C(O)c1cc(I)cc(I)c1I | inactive
O=C(O)C(F)(F)C(F)(F)C(F)(F)C(F)(F)C(F)(F)F | inactive
Cc1nnc(-c2ccccc2)c(=O)n1N | inactive
COC1=CC(=O)O[C@@H](/C=C/c2ccc3c(c2)OCO3)C1 | inactive
